Hits are enriched below; roughly 0.53% of the tested compounds scored in any of these assays.
IL-2 act – qHTS of IL-2 Activators. IL-2 activation reporter assay, cell-based qHTS; stimulated with anti-CD3/CD4/CD28 beads; in transgenic mouse T cells. activation, % (series mostly up to about 46 µM). 360,000 compounds, 0.065% hits. AID 652025, 2013; in the data active = activation above about 50%; inconclusive = mostly about 30% to 49%; note: 0% is about no effect
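Unstimulated transgenic mouse T cells, 750 per well, received compound and, after 60 minutes, anti-CD3/anti-CD4 bead plus anti-CD28 stimulation. EGFP and DsRed were quantified after 18 hours.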
Vif-APOBEC3F blk – qHTS for Inhibitors of Vif-A3F Interactions: qHTS; Potency, µM (doses to about 46.1 µM), for inactives: at the top dose activity, negative = active; HeLa A3F-eYFP + Vif (tagged APOBEC3F with the HIV-1 protein that degrades it), YFP fluorescence increase; 390,000 compounds, 0.2% hits; note: potency is the fitted concentration of half-maximal effect; % of control where 0% means no effect; nearly all actives have a fitted effect of over 65% in size
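HeLa cells stably expressing A3F-eYFP plus Vif, plated and incubated overnight at 37 deg C, then exposed to compounds overnight at 37 deg C. Blocked degradation read as raised yellow fluorescence (Ex 488/Em 500-530).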
PKM2 activator – qHTS Assay for Activators of Human Muscle isoform 2 Pyruvate Kinase. purified PKM2, Kinase-Glo ATP luminescence, activation; response scale: 0% is enzyme alone, no compound. Potency, µM (titrated, usually from 57.5 µM), for inactives: at the highest dose activation, actives largely listed as activators. 260,000 compounds, 0.34% hits. AID 1631, 2009; note: potency is the fitted concentration of half-maximal effect; % is set by controls: 0 for no effect and ±100 for the full control effect; nearly all actives have a fitted effect of over 55% in size
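ATP formation by purified human PK-M2, quantified via coupled luciferase luminescence after 1 h at room temperature with 0.1 mM ADP and 0.5 mM PEP final.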
Vif-A3G inh – qHTS for Inhibitors of Vif-A3G Interactions: qHTS; DNA dC->dU-editing enzyme APOBEC-3G (Homo sapiens), Q9HC16; HeLa A3G-eYFP + Vif (tagged APOBEC3G with the HIV-1 protein that degrades it), YFP fluorescence, overnight; Potency, µM (doses to about 46.1 µM), for the others: at the top dose activity, negative = active, actives largely listed as inhibitors; 410,000 compounds, 0.076% hits; note: potency is the fitted concentration of half-maximal effect; % is set by controls: 0 for no effect and ±100 for the full control effect; nearly all actives have a fitted effect of over 60% in size
Target sequence (Q9HC16 whole entry, looked up): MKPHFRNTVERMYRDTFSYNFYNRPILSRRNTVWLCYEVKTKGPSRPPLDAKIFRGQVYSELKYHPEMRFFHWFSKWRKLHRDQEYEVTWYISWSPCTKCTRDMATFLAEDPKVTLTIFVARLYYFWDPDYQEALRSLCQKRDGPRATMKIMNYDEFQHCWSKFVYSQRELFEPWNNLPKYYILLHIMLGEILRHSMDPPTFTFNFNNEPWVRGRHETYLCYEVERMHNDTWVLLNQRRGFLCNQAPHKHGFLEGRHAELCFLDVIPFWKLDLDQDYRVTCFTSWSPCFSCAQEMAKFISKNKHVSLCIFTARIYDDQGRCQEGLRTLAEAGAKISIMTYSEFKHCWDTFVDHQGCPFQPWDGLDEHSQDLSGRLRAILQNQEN
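Read-out is eYFP fluorescence (Ex 488/Em 500-530) from Vif-expressing HeLa A3G-eYFP cells; more signal means A3G escaped Vif-mediated degradation. Cells plated overnight, compound pinned in, incubated overnight at 37 deg C.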
An asterisk follows results filed as active; i = inactive; ? = inconclusive; . = not tested or not shown. Unless noted, calls come from the whole dose curve; as a rule, active = well fitted curve in the direction sought with a large enough effect; inconclusive = small, poorly fitted or top-dose-only effect, or another doubt; inactive = no such curve, though single readings can be large; an effect the other way counts as inactive or inconclusive.

SMILES	IL-2 act	Vif-APOBEC3F blk	PKM2 activator	Vif-A3G inh
O=C1c2[nH]nc(-c3ccccc3O)c2C(c2ccc(Cl)cc2)N1Cc1ccco1 (stereo unspecified)	.	5.5%	.	-3.5%
NN=C1c2ccccc2C(=O)C1C(=O)C(c1ccccc1)c1ccccc1 (stereo unspecified)	3.3	i	.	11.2µM*
COc1ccc(CNC(=O)C2CCN(S(=O)(=O)c3ccc(C)cc3)CC2)cc1	.	-2.3%	.	-1.7%
N/C(=N\N=C\c1ccc2c(c1)OCO2)SC1CC(=O)N(c2ccc(C(=O)O)cc2)C1=O (stereo unspecified)	0.4	-23.6%	35.5µM*	-4.6%
Cc1cc(NC(=O)C2CCCN(S(=O)(=O)c3cccc4nsnc34)C2)ccc1Br (stereo unspecified)	.	?	.	-3.4%
Cc1cccc(/C(N)=N/OC(=O)Cc2cccc3ccccc23)c1	-2.3	-20.4%	0.5%	-4.6%
Cc1ccc(/C(N)=N/OC(=O)Cc2cccc3ccccc23)cc1	-1.9	-1.6%	25.1µM*	-10.1%
CCOC(=O)c1c(-c2ccc(C)o2)csc1NC(=O)CSc1nncs1	-1.0	4.5%	8.91µM*	0.7%
Cc1cc2c(cc1C)NC(CC(=O)NCc1ccccc1)C(=O)N2 (stereo unspecified)	-1.5	28.2µM*	-1.0%	3.3%
Cc1cc(N2C(=O)C=CC2=O)c([N+](=O)[O-])cc1C	-3.2	4.3%	5.62µM*	-16.4%
COc1ccc(C(=O)Nc2cc(C(C)=O)c(/C=C/N(C)C)oc2=O)cc1	8.1	?	1.3%	?
COc1cc(/C=C/c2nc(C#N)c(N3CCC(C)CC3)o2)cc(OC)c1OC	.	2.2%	.	-0.6%
O=C(Cc1ccc2c(c1)OCCO2)N1CCN(S(=O)(=O)c2cccs2)CC1	-3.8	-0.9%	10.9%	1.0%
O=C(CSC1=Nc2ccccc2N=C(c2ccc(F)cc2)C1)NCc1ccccc1Cl	.	0.1%	.	-2.0%
CCN(CC)c1ccc(NS(=O)(=O)c2ccc(-c3coc(C)n3)cc2)c(C)c1	.	5.7%	.	0.3%
Nc1[nH]c(=S)[nH]c(=O)c1N	.	.	.	1.7%
CCOC(=O)Cn1c2ccccc2c2nc3ccccc3nc21	-1.5	?	-17.9%	1.8%
COc1ccc(CCNC(=O)CCc2c(C)nc3cc(-c4ccccc4OC)nn3c2C)c(OC)c1	.	1.0%	.	-6.1%
Cc1cccc(Cn2cc(C(=O)c3ccccc3)c(=O)c3cc4c(cc32)OCO4)c1	.	4.5%	.	-18.3%
O=S(=O)(c1ccc2ccccc2c1)N1CCN=C1SCc1cccnc1	3.8	0.3%	17.8µM*	-1.7%
COc1cc(N(C)C)c(OC)cc1/C=C/c1ccnc2ccccc12	.	.	.	7.08µM*
CCOc1ccc(NC(=O)Cn2c(=O)n(Cc3ccc4c(c3)OCO4)c(=O)c3ccc(C(=O)NC4CCCCC4)cc32)cc1	.	2.7%	.	-6.9%
COc1ccc2cc(S(=O)(=O)c3ccccc3)c(=O)oc2c1	-0.3	-10.4%	5.01µM*	-21.8%
O=C(Nn1cnnc1)C(c1ccccc1)c1ccccc1	-2.2	-4.9%	31.6µM*	2.6%
CSc1ccc(S(=O)(=O)N2CCN(Cc3ccc4c(c3)OCO4)CC2)cc1	0.8	-2.1%	7.94µM*	-7.0%
SMILES	IL-2 act	Vif-APOBEC3F blk	PKM2 activator	Vif-A3G inh
COc1cccc2sc(N(CCN(C)C)C(=O)/C=C/c3cccs3)nc12	-0.8	-5.3%	6.3%	-15.3%
O=C(c1ccc(S(=O)(=O)NCc2ccco2)cc1)N1CCN(Cc2ccccc2)CC1	0.4	-6.5%	7.94µM*	-0.6%
COc1cc(NC(=O)CN2CCCN(S(=O)(=O)c3ccc(F)cc3)CC2)cc(OC)c1	.	0.6%	.	2.0%
COc1ccc(NC(=O)C(Cc2ccccc2)NS(=O)(=O)c2ccc(Br)s2)cc1OC (stereo unspecified)	.	-4.0%	.	3.2%
Cc1cccn(Cc2c(F)cccc2Cl)c1=O	7.0	17.2%	31.6µM*	-0.1%
CC(=O)Nc1ccc(NC(=O)C/C(C)=N/NC(N)=S)cc1	-0.1	7.94µM*	0.8%	-1.9%
COc1ccc(CCNC(=O)C(=O)NCC(c2ccc3c(c2)OCO3)N2CCOCC2)cc1 (stereo unspecified)	.	2.6%	.	3.3%
O=C(Cn1c(=O)nc(-c2ccccc2)c2ccccc21)Nc1cccc(C(F)(F)F)c1	.	-18.1%	.	6.4%
COc1ccc(-c2cc(C(=O)Nc3c(C)nn(Cc4ccccc4C)c3C)no2)cc1	.	-4.1%	.	0.7%
O=C(COc1ccccc1)N1CCN(S(=O)(=O)c2ccc(Br)cc2)CC1	-0.1	1.5%	.	-3.1%
CCCCn1c(=O)[nH]c2nc3cc(N)ccc3nc2c1=O	4.0	-11.6%	-0.6%	10.8%
O=c1c2ccccc2nnn1CSc1nnnn1-c1ccc(O)cc1	1.9	6.6%	14.1µM*	5.9%
CCN(CC)C(=O)Cn1c(=O)n(CCc2ccccc2)c(=O)c2ccccc21	.	-13.9%	.	-3.9%
CC(=O)Nc1sc(C)c(C)c1C(=O)OCC(=O)Nc1cccc(C)c1	-0.3	?	.	-1.9%
CCN1/C(=C/c2cc[n+](C)cc2)C=Cc2cc(C)ccc21	3.0	12.6µM*	9.7%	?
Cc1ccc(C2CC(c3ccc(NS(C)(=O)=O)cc3)=NN2C(=O)c2ccco2)cc1 (stereo unspecified)	-2.3	4.0%	?	-1.9%
Cc1c(C(=O)NCc2cccc(C(F)(F)F)c2)sc(=O)n1Cc1ccccc1F	0.1	.	.	-2.7%
CN(C)c1ccc(/C=C(/C#N)C(=O)Nc2nc3c(s2)CCN(Cc2ccccc2)C3)cc1	27.4	?	.	5.62µM*
Cc1ccc(-n2c(SCC(=O)NCc3ccco3)nc3nc4c(cc3c2=O)COC(C)(C)C4)cc1	0.7	-6.6%	14.1µM*	0.8%
OCC[n+]1ccc(/C=C/c2c[nH]c3ccccc23)cc1	94.5*	3.55µM*	-13.1%	?
Cc1ccc(S(=O)(=O)Nc2ccc3c(c2)n(C)c(=O)n3C)cc1	-0.6	-5.2%	9.8%	-1.5%
CCCCN1C(=O)c2cccc3cc(O)cc(c23)C1=O	4.8	1.26µM*	.	-11.8%
Cn1cc(/C=C2\SC(=S)N(NC(=O)c3ccccc3)C2=O)c2ccccc21	1.4	?	6.7%	5.5%
CCCOc1ccc(-c2nc(SC)[nH]c(=O)c2C#N)cc1OC	.	-15.6%	.	-9.6%
O=C(CC1N=C2c3ccccc3N=C(SCc3cccc(Cl)c3)N2C1=O)NCCc1ccccc1 (stereo unspecified)	.	-5.7%	.	-13.0%
Cc1cc2c(cc3c(SCc4ccccc4Cl)nnc(C)n32)o1	.	0.8%	.	0.3%
CCS(=O)(=O)Nc1ccc(C2=NN(C(=O)c3ccco3)C(c3ccc(C)cc3)C2)cc1 (stereo unspecified)	-4.0	6.4%	7.94µM*	3.8%
CCCN(CCC)CCCNC(=O)c1cc2c(=O)n(C)c3ccccc3c2s1	.	1.1%	.	1.8%
Oc1nc(Nc2ccc(F)cc2)sc1/C=C1\C=Nc2ccccc21	0.1	?	3.6%	-17.4%

High-throughput results (PubChem)
